Test [1] is described as follows: qHTS RealTime-Glo MT Cell Viability Assay in HepG2 cells - 8 hour (AID 1224873). Further: nearly all actives have a fitted effect of over 55% in size. In short, it runs like this:
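HepG2 cells mixed with RealTime-Glo MT reagents (NanoLuc plus cell-permeant prosubstrate) were seeded at 600 cells/well, incubated 5 h at 37 C/5% CO2, then pinned with compounds in DMSO; nonlytic luminescence tracked viability during 40 h treatment.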
(In general: In qHTS, concentration-response curves come from the screen itself.)

Test [2] is described as follows: qHTS RealTime-Glo MT Cell Viability Assay in HEK293 cells - 40 hour (AID 1224874). Further: nearly all actives have a fitted effect of over 50% in size. Further: potency means the concentration at half of the fitted maximal effect. The conditions noted are these: RealTime-Glo luminescence; max response: stronger effect = lower value. In short, it runs like this:
(§1)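 600 HEK293 cells per well, dispensed already mixed with RealTime-Glo MT reagents. Compound dosing came 5 h later. The same wells were read for luminescence at 0, 8, 16, 24, 32 and 40 h of exposure at 37 C.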

Test [3] in a line: A CellTox Green Cytotoxicity Assay to monitor cytotoxicity in HEK293 cells - 24 hour (AID 1224875). Further: nearly all actives have a fitted effect of over 45% in size. Further: potency means the concentration at half of the fitted maximal effect. A digest of the protocol: (§2)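 Dead-cell fluorescence measured kinetically: asymmetric cyanine dye, HEK293, 600 cells/well, 5 h settle, 23 nL cpd/DMSO, 37 C, reads 0–40 h every 8 h.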
A short description of test [4]: A CellTox Green Cytotoxicity Assay to monitor cytotoxicity in HepG2 cells - 16 hour (AID 1224876). Further: nearly all actives have a fitted effect of over 45% in size. Further: potency means the concentration at half of the fitted maximal effect. In short, it runs like this:
(§3)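 First, HepG2 cells (600/well) mixed with reagent were plated; second, after 5 h at 37 C they received compounds via pintool; third, fluorescence was measured at 0 h through 40 h at 8 h intervals.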

Test [5] can be described thus: qHTS RealTime-Glo MT Cell Viability Assay in HepG2 cells - 32 hour (AID 1224877). Further: nearly all actives have a fitted effect of over 55% in size. Further: potency means the concentration at half of the fitted maximal effect. A digest of the protocol:
(§4)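 Tox21 10K library screened in qHTS format on HepG2 cells carrying RealTime-Glo reagents. Compounds were added after a 5 h preincubation, and the luminescent signal from continuous culture was measured repeatedly during 40 h treatment.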

Test [6] in a line: A CellTox Green Cytotoxicity Assay to monitor cytotoxicity in HepG2 cells - 24 hour (AID 1224878). Further: nearly all actives have a fitted effect of over 45% in size. Further: potency means the concentration at half of the fitted maximal effect. A digest of the protocol:
as §3

The nature of test [7]: A CellTox Green Cytotoxicity Assay to monitor cytotoxicity in HepG2 cells - 40 hour (AID 1224879). Further: nearly all actives have a fitted effect of over 40% in size. Further: potency means the concentration at half of the fitted maximal effect. In short, it runs like this:
as §3

Test [8] in a line: qHTS RealTime-Glo MT Cell Viability Assay in HEK293 cells - 0 hour (AID 1224880). Further: nearly all actives have a fitted effect of over 45% in size. Further: potency means the concentration at half of the fitted maximal effect. A digest of the protocol: as §1
A short description of test [9]: A CellTox Green Cytotoxicity Assay to monitor cytotoxicity in HEK293 cells - 32 hour (AID 1224881). Further: nearly all actives have a fitted effect of over 40% in size. Further: potency means the concentration at half of the fitted maximal effect. A digest of the protocol:
as §2

A short description of test [10]: A CellTox Green Cytotoxicity Assay to monitor cytotoxicity in HEK293 cells - 8 hour (AID 1224884). Further: nearly all actives have a fitted effect of over 35% in size. Further: potency means the concentration at half of the fitted maximal effect. In short, it runs like this:
as §2

The nature of test [11]: qHTS RealTime-Glo MT Cell Viability Assay in HepG2 cells - 16 hour (AID 1224885). Further: nearly all actives have a fitted effect of over 50% in size. Further: potency means the concentration at half of the fitted maximal effect. A digest of the protocol:
as §4

Test [12] can be described thus: qHTS RealTime-Glo MT Cell Viability Assay in HEK293 cells - 24 hour (AID 1224886). Further: nearly all actives have a fitted effect of over 50% in size. Further: potency means the concentration at half of the fitted maximal effect. In short, it runs like this: (§5)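 Luminescence generated by NanoLuc from substrate produced by living HEK293 cells served as the viability signal. Each value reflects the reading at its stated time point during continuous 40 h compound exposure at 37 C.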
The nature of test [13]: qHTS RealTime-Glo MT Cell Viability Assay in HEK293 cells - 8 hour (AID 1224887). Further: nearly all actives have a fitted effect of over 50% in size. Further: potency means the concentration at half of the fitted maximal effect. A digest of the protocol: as §1
Test [14] is described as follows: A CellTox Green Cytotoxicity Assay to monitor cytotoxicity in HEK293 cells - 16 hour (AID 1224888). Further: nearly all actives have a fitted effect of over 35% in size. In short, it runs like this:
as §2

Test [15] is described as follows: qHTS RealTime-Glo MT Cell Viability Assay in HepG2 cells - 0 hour (AID 1224889). Further: nearly all actives have a fitted effect of over 50% in size. Further: potency means the concentration at half of the fitted maximal effect. In short, it runs like this: as §4
Test [16] in a line: A CellTox Green Cytotoxicity Assay to monitor cytotoxicity in HepG2 cells - 8 hour (AID 1224890). Further: nearly all actives have a fitted effect of over 45% in size. Further: potency means the concentration at half of the fitted maximal effect. A digest of the protocol:
as §3

The nature of test [17]: qHTS RealTime-Glo MT Cell Viability Assay in HEK293 cells - 16 hour (AID 1224872). Further: nearly all actives have a fitted effect of over 50% in size. Further: potency means the concentration at half of the fitted maximal effect. A digest of the protocol:
as §5

Test [18] in a line: qHTS assay to identify small molecule antagonists of the estrogen receptor alpha (ER-alpha) signaling pathway using the BG1 cell line in the presence of 0.1 nM 17-beta-estradiol - cell viability counter screen (AID 1259241). Further: nearly all actives have a fitted effect of over 40% in size. Further: potency means the concentration at half of the fitted maximal effect. In short, it runs like this: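 VM7Luc4E2 cells (endogenous ER-alpha, 4×ERE-luciferase), hormone-starved 5 days in charcoal-stripped FBS, were treated with compounds plus 0.1 nM 17beta-estradiol for 22 hr at 37C; viability read in same wells as CellTiter-Fluor live-cell protease fluorescence.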

The nature of test [19]: A CellTox Green Cytotoxicity Assay to monitor cytotoxicity in HepG2 cells - 0 hour (AID 1224882). Further: nearly all actives have a fitted effect of over 35% in size. Further: potency means the concentration at half of the fitted maximal effect. In short, it runs like this: as §3
A short description of test [20]: A CellTox Green Cytotoxicity Assay to monitor cytotoxicity in HepG2 cells - 32 hour (AID 1224883). Further: nearly all actives have a fitted effect of over 50% in size. Further: potency means the concentration at half of the fitted maximal effect. In short, it runs like this:
as §3

Several values for one entry are separate records, joined by “and”; a condition that tells them apart may be missing. Equal values may be shown once. Inconclusive results are not listed. Some structures have more than one record in an assay (separate samples or runs), and their calls can disagree. Activity calls are given as the source filed them. The call rests on the fitted dose curve; in most records, active means well fitted curve in the direction sought with a large enough effect in the repeat runs; inconclusive means weak or mixed curves; inactive means no such curve, though single readings can be large; an effect the other way counts as inactive or inconclusive.
On the % scale 0 is the no-effect control and ±100 the full control effect.

In the case of `C[C@]12CC[C@H]3[C@@H](CCC4=CC(=O)CC[C@@]43C)[C@@H]1CC[C@@H]2C(=O)CO`, the Potency result in test [1], in test [3], in test [4], in test [5], in test [6] and in test [7] was “inactive” in each case. The Potency result in test [9], in [10], in test [11], in [13], in [14] and in test [16] was “inactive” in each case. In addition, the Potency is 38.9 µM (active) in test [2]; 17.4 µM (active) in test [8]; 24.5 µM (active) in test [12]; 4.36 µM (active) and 9.52 µM (active) in [15].
With `C=C(C)C1CC=C(C)CC1` (centres undefined), the Potency result in test [17], in test [1], in test [3], in test [4], in [5] and in [6] was “inactive” each time. For the same molecule, the Potency result in [7], in [8], in test [9], in test [10], in test [11] and in test [12] was “inactive” each time. For the same molecule, the Potency entry in test [13], in [14], in [15], in [16] and in test [18] was “inactive” throughout. For the same molecule, in test [2], the max response was 1.72% (inactive) and 5.41% (inactive).
On to `OC1CCCCCCCCCCC1`, for which the Potency entry in test [17], in test [1], in test [5], in [8], in test [11] and in [12] was “inactive” in each case. For the same molecule, the Potency entry in test [13] and in [15] was “inactive” throughout. For the same molecule, the max response in test [2] was -5.96% (inactive) and 2.11% (inactive). The Potency in test [4] was 38.9 µM (active); in test [6], 49.5 µM (active) and 43.6 µM (active); in test [7], 49.5 µM (active); in [9], “inactive and 43.6 µM (active)”; in test [19], “inactive and 27.5 µM (active)”; in test [20], 44.1 µM (active) and 43.6 µM (active). The Potency result in test [10] was “inactive and 43.6 µM (active)”; in test [16], 43.6 µM (active).
Regarding `COc1cccc2c1C(=O)c1c(O)c3c(c(O)c1C2=O)C[C@@](O)(C(=O)CO)C[C@@H]3O[C@H]1C[C@H](N)[C@H](O)[C@H](C)O1`, the Potency in [17] is 0.346 µM (active); in test [2], 97.6 nM (active) and 190 nM (active); in test [4], “inactive and 21.3 µM (active)”; in [5] it was 0.952 µM (active); in test [6], “inactive and 21.3 µM (active)”; in test [12], 155 nM (active) and 301 nM (active). Further, in [18], the Potency is 11.9 µM (active). In addition, the Potency result in test [1], in test [3], in test [7], in test [8], in [9] and in test [11] was “inactive” in each case. Moreover, the Potency result in test [13], in [14], in [15] and in [16] was “inactive” in each case.
For the molecule `Cc1ncc[nH]1`, the Potency result in test [17], in [1], in test [3], in [4], in [5] and in [6] was “inactive” each time. The Potency result in [7], in [8], in test [9], in test [10], in [11] and in test [12] was “inactive” throughout. For the same molecule, the Potency entry in [13], in test [14], in [15] and in test [16] was “inactive” throughout. For the same molecule, the max response in [2] is 3.53% (inactive) and 2.93% (inactive).
Take `CC(=O)CC/C=C(\C)CCC=C(C)C`: the Potency entry in test [17], in test [1], in test [3], in [4], in test [5] and in [6] was “inactive” each time. Moreover, the Potency result in test [7], in test [8], in test [9], in test [10], in test [11] and in [12] was “inactive” throughout. The Potency result in test [13], in [14], in test [15], in [16] and in [18] was “inactive” throughout. Besides, the max response in test [2] was 1.02% (inactive) and 0.97% (inactive).
Regarding `O=C1c2cccc(O)c2C(=O)c2c(O)cccc21`, the Potency entry in [1], in test [3], in test [4], in test [5], in [6] and in test [7] was “inactive” in each case. In addition, the Potency result in [8], in test [9], in [19], in test [20], in test [10] and in test [11] was “inactive” each time. For the same molecule, the Potency entry in [14], in test [15], in [16] and in test [18] was “inactive” throughout.
For `c1ccc2sc(SSN3CCOCC3)nc2c1`, the Potency in test [17] was 43.6 µM (active); in test [2], 19.5 µM (active) and 43.6 µM (active); in [3], 38.8 µM (active); in test [5], “inactive and 49 µM (active)”; in test [6], 54.9 µM (active); in test [7], 54.8 µM (active) and 49 µM (active). Also, the Potency in [9] is 38.8 µM (active) and 54.9 µM (active); in test [11], 54.9 µM (active); in [12], 38.8 µM (active) and 49 µM (active); in test [13], 48.9 µM (active). Also, the Potency result in [8], in test [19], in [10], in test [14], in test [15] and in [16] was “inactive” each time. For the same molecule, the Potency result in test [18] is “inactive”.
As for `CCC(C)OC(=O)c1ccc(O)cc1` (centres undefined), the Potency entry in test [1], in test [3], in [4], in [5], in test [8] and in test [9] was “inactive” in each case. The Potency result in [19], in test [10], in [11], in test [13], in test [14] and in test [15] was “inactive” in each case. The Potency entry in test [16] and in [18] was “inactive” throughout.
With `Cc1ccc2c(n1)Oc1ccc(C(C)C(=O)OCC(=O)N(C)C)cc1C2` (centres undefined), in test [2], the max response is -20.9% (inactive) and -25.9% (inactive). The Potency entry in test [3], in test [4], in test [5], in test [6], in [7] and in [8] was “inactive” in each case. Further, the Potency entry in test [9], in test [20], in [10], in test [11], in test [12] and in test [13] was “inactive” in each case. Moreover, the Potency result in [14], in test [15], in test [16] and in test [18] was “inactive” each time.
For the molecule `C#C[C@]1(O)CC[C@H]2[C@@H]3CCC4=Cc5oncc5C[C@]4(C)[C@H]3CC[C@@]21C`, the Potency result in test [3], in [4], in test [6], in test [7], in test [19] and in [10] was “inactive” in each case. In addition, the Potency result in [14], in [16] and in [18] was “inactive” each time. For the same molecule, in test [9], the Potency is 49 µM (active).
For `S=C(NC1CCCCC1)NC1CCCCC1`, the Potency result in test [1], in [3], in test [4], in [5], in test [6] and in test [7] was “inactive” throughout. Moreover, the Potency result in [8], in test [9], in [19], in test [10], in test [11] and in test [14] was “inactive” throughout. Besides, the Potency entry in [15], in test [16] and in test [18] was “inactive” throughout. Also, the Potency in test [2] was 17 µM (active) and 21.9 µM (active); in test [12], 17 µM (active) and 21.9 µM (active).

(Values after PubChem BioAssay (Tox21).)
